Screening data (PubChem)
TDP1 cell CPT = qHTS for Inhibitors of human tyrosyl-DNA phosphodiesterase 1 (TDP1): qHTS in cells in presence of CPT; 420,000 compounds, 12% hits; AID 686979, 2013; Potency, µM (doses to about 46.2 µM), without a hit: at the top dose activity change, negative = growth inhibition, usual class: inhibitors; chicken DT40 Tdp1-/-;hTDP1 cells + 20 nM CPT, ATP luminescence, 48 h; note: nearly all actives have a fitted effect of over 55% in size
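Chicken DT40 Tdp1-/- cells complemented with human TDP1, 400 cells/well, exposed to compounds plus 20 nM camptothecin for at least 48 h at 37 C; viability read as ATP content by CellTiter-Glo luminescence.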
TDP1 inh = qHTS Assay for Inhibitors of Tyrosyl-DNA Phosphodiesterase (TDP1) | Tyrosyl-DNA phosphodiesterase 1 (Homo sapiens), Q9NUW8 | recombinant TDP1, AlphaScreen DNA substrate cleavage | Potency, µM (highest dose often 130 µM), without a hit: at the top dose activity change, negative = inhibition, most hits filed as inhibitors | 350,000 compounds, 0.28% hits; note: nearly all actives have a fitted effect of over 40% in size
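Recombinant human Tdp1 (E. coli-expressed, 1 nM final) preincubated with compounds 15 min at room temperature, then 5'-biotin/3'-phosphotyrosine-FITC DNA substrate (15 nM final) added for 5 min. AlphaScreen beads (10 ug/ml final) added 10 min; cleavage lowers signal.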
TDP1 cell noCPT = qHTS for Inhibitors of human tyrosyl-DNA phosphodiesterase 1 (TDP1): qHTS in cells in absence of CPT. DT40 Tdp1-/- hTDP1 cells, no CPT, ATP luminescence, 48 h. Potency, µM (highest dose often 46.2 µM), inactives show at the top dose activity change, negative = growth inhibition, actives largely listed as inhibitors. 420,000 compounds, 15% hits; note: nearly all actives have a fitted effect of over 55% in size
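A cellular qHTS used chicken DT40 cells lacking endogenous Tdp1 but carrying stably transfected human TDP1. Compounds were applied without camptothecin, and cell growth kinetics were judged by ATP-dependent luminescence after ≥48 hr.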
KAT2A inh = qHTS Assay for Inhibitors of GCN5L2. GCN5L2 HAT assay, ThioGlo1 CoA-SH fluorescence. Potency, µM (doses to about 58.9 µM), for inactives: top-dose activity change, negative = inhibition, actives largely listed as inhibitors. 390,000 compounds, 0.21% hits. AID 504327, 2011
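GCN5L2 (20 nM) in 50mM HEPES pH 7.5, 0.1mM EDTA, 0.01% Tween-20 preincubated 15 min with compounds at room temperature. Reaction started with H3(1-25) 75uM, acetyl-CoA 70uM, ThioGlo1 50uM; CoA-thiol fluorescence (Ex340/Em540) read at 0 and 20 min.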
VDR inh = Inhibitors of the vitamin D receptor (VDR): qHTS; Vitamin D3 receptor (Homo sapiens), P11473; VDR-SRC2-3 peptide fluorescence polarization, 2 h; Potency, µM, for inactives: max response, negative = inhibition, hits mostly inhibitors; 400,000 compounds, 0.93% hits; AID 504847, 2011
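Inhibition of the VDR/SRC2-3 peptide interaction is quantified by fluorescence polarization. Compounds (23 nl, pintool) incubate with the reagents for 2 hours at ambient room temperature.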
PLK1 PBD inh = qHTS for Inhibitors of PLK1-PDB (polo-like kinase 1 - polo-box domain): Primary Screen. Serine/threonine-protein kinase PLK1 (Homo sapiens), P53350. Plk1 PBD binding of FITC phosphopeptide, fluorescence polarization. Potency, µM, for inactives: max response, negative = inhibition, most hits filed as inhibitors. 360,000 compounds, 2.8% hits. AID 720504, 2013; note: series mostly up to about 57 µM; nearly all actives have a fitted effect of over 65% in size
Target sequence (P53350 whole entry, looked up, the tested form may be a part): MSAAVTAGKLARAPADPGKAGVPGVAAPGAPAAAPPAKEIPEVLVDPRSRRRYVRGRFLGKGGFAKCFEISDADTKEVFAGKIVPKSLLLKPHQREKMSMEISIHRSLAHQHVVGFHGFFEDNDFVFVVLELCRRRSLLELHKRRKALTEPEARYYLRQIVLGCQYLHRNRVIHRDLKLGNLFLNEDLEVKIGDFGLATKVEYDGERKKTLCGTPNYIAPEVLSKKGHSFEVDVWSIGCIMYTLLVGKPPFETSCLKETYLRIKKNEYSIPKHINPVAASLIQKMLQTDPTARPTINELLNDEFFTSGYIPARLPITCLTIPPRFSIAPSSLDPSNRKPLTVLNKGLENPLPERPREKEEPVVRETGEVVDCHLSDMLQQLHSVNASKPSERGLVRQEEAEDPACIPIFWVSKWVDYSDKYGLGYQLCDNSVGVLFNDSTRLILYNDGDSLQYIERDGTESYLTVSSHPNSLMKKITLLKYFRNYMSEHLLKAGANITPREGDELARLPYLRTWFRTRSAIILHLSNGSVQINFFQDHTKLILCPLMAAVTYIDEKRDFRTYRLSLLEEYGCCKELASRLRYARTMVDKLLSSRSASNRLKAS
An asterisk follows results filed as active; ! = not confirmed by another sample; [ ] = remark or other dose. Only some compounds are listed: those with a hit (about 18% of all), similar ones and a draw of the others. Calls come from the whole dose curve; as a rule, active = well fitted curve in the direction sought with a large enough effect; inconclusive = small, poorly fitted or top-dose-only effect, or another doubt; inactive = no such curve, though single readings can be large; an effect the other way counts as inactive or inconclusive. % is set by controls: 0 for no effect and ±100 for the full control effect; potency is the fitted concentration of half-maximal effect.

For C[C@H](O)[C@@H]1CN2CCc3c([nH]c4ccccc34)[C@@H]2C[C@@H]1N(C)Cc1cc(Cl)cc(Cl)c1 the results were TDP1 cell CPT inconclusive, TDP1 cell noCPT 23.1µM* and PLK1 PBD inh -0.4%.
`COc1cccc(-c2nc(NCc3ccc(OC)cc3OC)c3ccccc3n2)c1` gave TDP1 cell CPT inconclusive, TDP1 cell noCPT inconclusive, KAT2A inh inconclusive and VDR inh -11.6%.
Screening CCOc1ccccc1NS(=O)(=O)c1cnc(N)nc1 returned TDP1 cell CPT 2.6%, TDP1 inh 0.0%, TDP1 cell noCPT -17.9%, KAT2A inh 3.7% and VDR inh -8.3%.
`COc1cc(OC)cc(-c2cc3nc(C)c(CCC(=O)Nc4ccccc4OC)c(C)n3n2)c1` gave TDP1 cell CPT inconclusive, TDP1 inh 4.6%, TDP1 cell noCPT 23.1µM*, KAT2A inh -11.2% and VDR inh 8.0%.
Screening CCN(CC)C(=O)c1sc2nc(-c3ccccn3)[nH]c(=O)c2c1C returned TDP1 cell CPT 23.1µM*, TDP1 cell noCPT 11.6µM*, VDR inh -2.2% and PLK1 PBD inh -9.6%.
`CCOC(=O)c1sc2ccccc2c1S(=O)(=O)Nc1ccc(OC)c(Cl)c1` gave TDP1 cell CPT inconclusive, TDP1 inh 8.4%, TDP1 cell noCPT -29.2%, KAT2A inh -11.7% and VDR inh 3.7%.
Cc1[nH]c2ccccc2c1/C=C/c1ccc2ccccc2n1 was read as TDP1 cell CPT inconclusive and TDP1 cell noCPT -111.0%.
Screening COc1ccc(Nc2nc(NC(C)(C)C)nc(N3CCOCC3)n2)c(OC)c1 returned TDP1 cell CPT 20.6µM*, TDP1 inh 5.9%, TDP1 cell noCPT inconclusive, KAT2A inh -4.9%, VDR inh -14.5% and PLK1 PBD inh inconclusive.
Screening CC(=O)N1C(C)(C)CC(=NOS(=O)(=O)c2ccccc2)CC1(C)C returned TDP1 cell CPT -2.9%, TDP1 inh 0.0%, TDP1 cell noCPT 1.0%, KAT2A inh -5.3%, VDR inh 17.1% and PLK1 PBD inh 2.0%.
Screening Cc1cccc(NC(=O)C2CC(=O)n3cnnc3S2)c1 (stereo not drawn) returned TDP1 cell CPT 4.61µM*, TDP1 inh -4.5%, TDP1 cell noCPT 5.8µM*, KAT2A inh -8.4%, VDR inh 1.1% and PLK1 PBD inh inconclusive.
`CN(C)CC(C)(C)CNS(=O)(=O)c1ccc(Cl)c(Cl)c1` gave TDP1 cell CPT -24.2%, TDP1 inh 2.5%, TDP1 cell noCPT 2.31µM*!, KAT2A inh -8.0%, VDR inh -22.9% and PLK1 PBD inh 18.9µM*!.
Screening Cc1c(C(C)C)c(=O)n(-c2ccc(S(=O)(=O)NC3CC3)cc2)n1C returned TDP1 cell CPT -5.3%, TDP1 inh 5.1%, TDP1 cell noCPT 10.3µM*, KAT2A inh -2.3%, VDR inh 15.1% and PLK1 PBD inh -18.9%.
Screening CC1CCCCN1C(=O)c1cccc(NC2=C(Cl)C(=O)N(Cc3ccccc3)C2=O)c1 (stereo not drawn) returned TDP1 cell CPT inconclusive, TDP1 inh 4.5%, TDP1 cell noCPT inconclusive, KAT2A inh -16.1%, VDR inh -18.5% and PLK1 PBD inh -4.3%.
`CCOc1ccc(CCNC(=O)c2cnc3sc(N4CCCCCC4)nn3c2=O)cc1` gave TDP1 cell CPT 18.4µM*, TDP1 inh 4.5%, TDP1 cell noCPT 18.4µM*, KAT2A inh 1.7% and VDR inh -0.3%.
Screening O=C(c1ccco1)N1CCC2(CCN(Cc3nccs3)CC2)CC1 returned TDP1 cell CPT 1.0%, TDP1 cell noCPT -12.7%, KAT2A inh -2.8% and VDR inh -1.1%.
For Cc1cc(Cl)ccc1-c1nc(NC(C)C)nc2ccsc12 the results were TDP1 cell CPT 18.4µM*, TDP1 cell noCPT 23.1µM* and PLK1 PBD inh -13.3%.
`COc1ccc(-c2nc(SCC(=O)NCc3ccccc3Cl)n[nH]2)cc1` gave TDP1 cell CPT 5.8µM*, TDP1 inh 0.0%, TDP1 cell noCPT 7.31µM*, KAT2A inh -1.6% and VDR inh -1.5%.
Cc1ccc(-n2cc(-c3ccccc3)c3c(N4CCC(C)CC4)ncnc32)cc1Cl was read as TDP1 cell CPT 1.2%, TDP1 inh 13.0%, TDP1 cell noCPT -11.6%, KAT2A inh 1.7% and VDR inh 4.5%.
For CC1=CN2C(=N)/C(=C/c3ccc(Sc4ccc(C)cc4)o3)C(=O)N=C2S1 the results were TDP1 cell CPT inconclusive, TDP1 inh 1.9%, TDP1 cell noCPT inconclusive, KAT2A inh -14.8%, VDR inh 4.8% and PLK1 PBD inh -3.9%.
Screening CCOC(=O)[C@]12CCCC=C1N(Cc1ccco1)C(=O)[C@H](CC(=O)NCCC(C)C)C2 returned TDP1 cell CPT inconclusive, TDP1 cell noCPT 16.4µM* and PLK1 PBD inh -5.8%.
O=C(Nc1cccc(-c2nc3ccccc3o2)c1)C(F)(F)F was read as TDP1 cell CPT 3.66µM*, TDP1 inh 0.4%[12.3 µM], TDP1 cell noCPT 2.91µM*, KAT2A inh -9.7% and VDR inh -3.2%.
`CCCOc1ccc(-c2c(C(=O)N/N=C(\C)c3cccs3)nnn2-c2nonc2N)cc1` gave TDP1 cell CPT -15.7%, TDP1 inh 1.9%, TDP1 cell noCPT 13.7%, KAT2A inh -7.9%, VDR inh -11.2% and PLK1 PBD inh -16.7%.
For O=C(Nc1ccccc1)N1CCCC2(CCN(C(=O)c3csnn3)CC2)C1 the results were TDP1 cell CPT 13.7%, TDP1 cell noCPT -1.1%, KAT2A inh -9.8% and VDR inh 3.1%.
